Source: PubChem (The Scripps Research Institute Molecular Screening Center)
TEAD-YAP block: TEAD-YAP interaction inhibition, primary screen, TEAD-YAP interaction inhibitor project, luminescence, HEK-TIYL cells | hit rate 1.4% among 640,000 | AID 1259422, 2018 | TEAD-Gal4/YAP UAS-luciferase luminescence | inhibition, % at 9.12 µM; in the data active = inhibition above about 32%;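 note: 0% = median of test compound wells and 100% = reference inhibitor wells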
MITF primary: MITF inhibitors, primary screen, biochemical, AlphaScreen, human; hit rate 0.91% among 650,000; inhibition, % at 2.6 µM; AID 1259374, 2018; AlphaScreen MITF homodimerization, bead proximity signal; in the data active = inhibition above about 50%;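 note: 0% = vehicle wells with protein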
FBW7 activator: FBW7 E3 ligase activators, primary screen, biochemical, AlphaScreen, human; F-box/WD repeat-containing protein 7 (Homo sapiens), Q969H0; AlphaScreen FBW7–phospho-cyclin E peptide binding, activator screen; normalized activity (activation), % at 26.1 µM; hit rate 0.13% among 650,000; AID 1259310, 2017; in the data active = normalized activity above about 1.9%;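 note: purified mutant Fbw7 with reduced substrate affinity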
GPR151 activ: activators of human GPR151, primary screen, cell-based, PathHunter beta-arrestin, luminescence; G-protein coupled receptor 151 (Homo sapiens), Q8TDV0; hit rate 1% among 650,000; PathHunter beta-arrestin GPR151 cells; AID 1508602, 2020; activation, % at 11.2 µM; in the data active = activation above about 4.9%;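 note: 0% = median of compound wells and 100% = cells with positive control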
Target sequence (Q8TDV0 whole entry, looked up): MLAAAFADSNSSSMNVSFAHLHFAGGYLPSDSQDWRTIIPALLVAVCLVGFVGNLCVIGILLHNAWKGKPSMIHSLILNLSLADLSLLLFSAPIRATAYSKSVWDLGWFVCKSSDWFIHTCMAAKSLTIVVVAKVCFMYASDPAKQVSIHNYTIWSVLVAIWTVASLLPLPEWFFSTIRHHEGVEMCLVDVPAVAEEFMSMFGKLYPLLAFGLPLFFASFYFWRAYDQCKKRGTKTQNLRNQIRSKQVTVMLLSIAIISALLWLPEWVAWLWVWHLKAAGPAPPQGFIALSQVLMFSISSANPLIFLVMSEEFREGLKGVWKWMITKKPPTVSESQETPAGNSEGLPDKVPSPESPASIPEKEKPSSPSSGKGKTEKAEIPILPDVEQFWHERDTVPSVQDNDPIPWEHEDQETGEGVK
GPR151 confirm: GPR151 activators, triplicate retest, confirmation, cell-based, PathHunter beta-arrestin, luminescence; AID 1508609, 2020; shares compounds with GPR151 activ; 6,700 tested, under 10 active; activation, % at 11.2 µM; GPR151 PathHunter beta-arrestin cells, 90 min; % of EA-reagent control over plate median;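 active = mean percent activation across replicates above the confirmation screen cutoff of 4.91%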
GPR119 counter: GPR119 activators in beta-arrestin cells, counter-screen for GPR151 activator project, cell-based, PathHunter beta-arrestin, luminescence, triplicate | activation, % at 11.2 µM | hit rate 0.3% among 6,700 | shares compounds with GPR151 activ | 90 min; 0 = compound-well median, 100 = enzyme-acceptor control;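 active = mean percent activation in the counterscreen above 29.09%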;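 note: counterscreen on off-target GPR119 to flag nonselective hits from the GPR151 activator screen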
The depositor's hits bear a star; nt = no result given. Only some compounds are listed: those with a hit (about 3.4% of all), similar ones and a draw of the others.

SMILES	TEAD-YAP block	MITF primary	FBW7 activator	GPR151 activ	GPR151 confirm	GPR119 counter
COc1cc(Nc2ccnc(N3CCc4ccccc4C3)n2)cc(OC)c1OC	5	4	0	6.8*	0	18
COc1cc(/C=C(/C#N)C(=O)NCC2CCCO2)ccc1OCc1ccc(C(=O)O)cc1 (configuration not stated)	-14	5	0	2	nt	nt
Cc1cnc(Nc2ccccn2)nc1Nc1ccc(N2CCOCC2)cc1	7	8	-1	1	nt	nt
O=C(COc1ccccc1)NC(c1ccccc1)c1cc(Cl)c2cccnc2c1O (configuration not stated)	-5	0	0	-1	nt	nt
CC(C)OC(=O)Nc1ccc2c(c1)Nc1ccccc1CC2	-40	18	0	1	nt	nt
O=C(Nc1ccc(C(=O)N2CCCC2)cc1)c1ccc(Br)o1	-23	-5	0	-9	nt	nt
O=C(NCCc1ccccc1)c1cc([N+](=O)[O-])ccc1N1CCCCC1	-16	17	0	-1	nt	nt
O=C(NCC1CCCN(Cc2ccc(CO)o2)C1)c1ccc(-c2ccccc2)cc1 (configuration not stated)	-6	10	0	16*	0	-7
O=C(NC1CC1)c1cnc(NCCCN2CCCC2=O)s1	2	3	0	6.0*	0	-5
Cc1cnc(-c2ccccc2)nc1NC1CC1	-8	-9	0	-1	nt	nt
c1ccc(CN2CCC(N3CCN(C4CC5CCC4C5)CC3)CC2)cc1 (configuration not stated)	5	35	0	2	nt	nt
Clc1ccc(-c2cnn3c(NCCc4ccccn4)ccnc23)cc1	-52	13	0	1	nt	nt
COc1ccc(N2C(=O)NC(=O)/C(=C\c3ccc(O)c([N+](=O)[O-])c3)C2=O)cc1	3	22	0	5.8*	-1	-5
COc1ccc(-c2csc3ncnc(SCc4c(C)noc4C)c23)cc1	-3	-16	0	8.1*	0	-4
COCCOC(=O)C1=C(C)Nc2ncnn2C1c1cccc(OC)c1 (configuration not stated)	12	4	0	5.8*	0	-6
O=C(Nc1ccccc1)C1CCCN1C(=O)NC1CCCCC1 (configuration not stated)	0	-8	0	0	nt	nt
Cc1ccc(NC(=O)Cn2nnc(-c3ccccc3NC(=O)c3cccc(C)c3)n2)cc1	10	-4	0	5.0*	1	-3
CCC(Sc1nc2ccccc2c(=O)n1CC1CCC(C(=O)NCc2ccccc2)CC1)C(=O)NCc1cccnc1 (configuration not stated)	-1	0	0	0	nt	nt
Cc1cc2nnc(SCC(=O)Nc3sc4c(c3C#N)CCC(C)C4)n2c2ccccc12 (configuration not stated)	3	22	0	5.3*	0	4
Cc1c(NC(=S)NC(=O)c2oc3ccccc3c2C)cccc1-c1nc2ncccc2o1	4	-5	0	-1	nt	nt
CC(=O)c1cccc(NC(=O)CN(C)S(=O)(=O)c2ccc(F)cc2)c1	-6	0	0	5.9*	-1	-7
Cc1c(C(=O)N(C)C)sc2c1c(=O)n(-c1ccc(Cl)cc1)c(=O)n2CC1OCCO1	4	11	0	6.0*	1	-4
COc1cc2nc(NCCCOC(C)C)n3nc(-c4cccnc4)nc3c2cc1OC	10	1	0	5.2*	0	-9
COc1cc(-c2nc(Nc3cc(Sc4ccc(F)cc4)cc([N+](=O)[O-])c3)c3ccccc3n2)cc(OC)c1OC	-3	5	0	0	nt	nt
COc1ccc(-c2nc3c[n+](CC(N)=O)ccn3c2Nc2ccccc2C)cc1	-7	13	0	6.7*	0	3
SMILES	TEAD-YAP block	MITF primary	FBW7 activator	GPR151 activ	GPR151 confirm	GPR119 counter
COc1ccccc1OC(C)C(=O)NC1CCCCC1 (configuration not stated)	-4	-12	0	6.4*	-1	-7
O=C(CNC(=O)C1CCCCC1)NNC(=O)c1ccccc1Br	1	7	0	5.8*	-1	1
Cc1cc(C)nc(-n2nc(C)c(C(O)(CC(=O)C(F)(F)F)C(F)(F)F)c2N)n1 (configuration not stated)	-8	0	0	11*	0	-3
CCCCN1C(=O)C(O)=C(C(C)=O)C1c1ccc(OC)cc1OC (configuration not stated)	-1	10	0	5.2*	1	12
Cc1nc(NCCC2=CCCCC2)c2c3c(sc2n1)CCCC3	-38	0	0	-1	nt	nt
Cc1ccc(NC2=C(Cl)C(=O)N(c3ccccc3)C2=O)c(C)c1	-7	-16	0	-1	nt	nt
CCCOC(=O)c1ccc(NC(=O)COc2ccc(C(C)(C)CC(C)(C)C)cc2)cc1	11	15	0	-2	nt	nt
O=C(Nc1ccc(-c2ccco2)cc1)C1CCCN(Cc2ccc3nonc3c2)C1 (configuration not stated)	-1	11	0	1	nt	nt
NC(Cc1cc(I)c(Oc2ccc(O)c(I)c2)c(I)c1)C(=O)O (configuration not stated)	10	2	0	6.4*	0	1
COc1ccc(NC(=O)c2cc(Br)ccc2Cl)cc1N1CCCC1=O	-14	10	0	1	nt	nt
CCOc1ccc(C(c2nnnn2CCc2ccccc2)N2CCN(C)CC2)cc1 (configuration not stated)	-2	14	0	0	nt	nt
O=C(NCCCNc1ccc([N+](=O)[O-])cc1)c1ccc(F)cc1	8	-16	0	5.7*	-1	-5
CCc1ccc(N2C(=O)C(Cl)=C(Nc3ccc(C(=O)N4CCCC4)cc3)C2=O)cc1	18	8	0	5.2*	0	-5
Cc1ccccc1N(C)S(=O)(=O)c1ccc2[nH]cc(C(=O)N3CCC(C)CC3)c(=O)c2c1	17	10	0	5.1*	0	2
CN1CCN(Cc2nc(-c3ccc(F)cc3)cs2)CC1CCO (configuration not stated)	-4	9	0	-3	nt	nt
O=C(Nc1c(F)cccc1F)c1ccc(Cl)cc1	-1	3	0	7.7*	-1	-1
Cc1ccccc1-c1nc(SCC(=O)N2CCOCC2)c2c(=O)n(C)c(=O)n(C)c2n1	4	-4	0	2	nt	nt
CCOC(=O)c1c(NC(=O)c2ccc(OC)cc2OC)sc2c1CC(C)(C)NC2(C)C	-2	-2	0	5.6*	0	-2
COc1ccc(-c2cnc3ccc(NC4CCOCC4)nn23)cn1	9	11	0	0	nt	nt
